# Screens deposited in PubChem BioAssay by several laboratories.
# SARS 3CLpro inh: SARS-CoV 3CLpro protease inhibition | P0C6X7 | inhibition, % at 6 µM | 290,000 tested, 0.14% active | recombinant SARS-CoV 3CLpro, quenched FRET peptide cleavage | AID 1706; in the data active = inhibition above about 12%
# BoNT-F LC inh: blocks Botulinum neurotoxin F light chain protease. Multiplex microsphere protease cleavage assay, flow cytometry. inhibition, % at 10 µM. 360,000 tested, 0.22% active; in the data active = inhibition above about 35%, passing the limit was not always enough; inconclusive = no clear call, values can overlap the other calls; note: plate controls were buffer without enzyme for full effect and enzyme alone for no effect
# BoNT-A LC inh2: blocks Botulinum neurotoxin A light chain protease; 360,000 tested, 0.17% active; inhibition, % at 10 µM; AID 588499; multiplex microsphere protease substrate cleavage, flow cytometry; note: plate controls were buffer without enzyme for full effect and enzyme alone for no effect
# Anthrax LF prot: inhibitors of Bacillus anthracis lethal factor protease | inhibition, % at 10 µM | P15917 | multiplex microsphere protease cleavage assay, LF | 360,000 tested, 0.12% active; note: plate controls were buffer without enzyme for full effect and enzyme alone for no effect
# Autofluor counter: compound fluorescence in toxin protease inhibitor counterscreen; compound autofluorescence counterscreen, microsphere flow cytometry; hits give high values; fluorescence intensity (test concentration not listed); 360,000 tested, 3.1% active; AID 624483; in the data active = fluorescence intensity above about 16000; inconclusive = no clear call, values can overlap the other calls
# CCHF vOTU inh: blocks the CCHF virus ovarian tumor domain protease. inhibition, % at 11.5 µM. AID 651958. 370,000 tested, 0.55% active. CCHFV vOTU protease, Pep-AMC fluorescence; in the data active = inhibition above about 30%; note: 0% = vehicle wells with enzyme and 100% = no enzyme wells
# An asterisk follows results filed as active; ? = inconclusive; . = not tested or not shown. Only some compounds are listed: those with a hit (about 3.9% of all), similar ones and a draw of the others. Cut-off read from the data, not from the text of the source, unless noted: active = inhibition above about 30%; inconclusive = no clear call, values can overlap the other calls; inactive = below that.
SMILES,SARS 3CLpro inh,BoNT-F LC inh,BoNT-A LC inh2,Anthrax LF prot,Autofluor counter,CCHF vOTU inh
CC1CCCN(c2oc(-c3cccc4ccccc34)nc2C#N)C1 (stereo not drawn),-2,16,10,-15,17536*,-13
C=CCN1C(=O)CS/C1=N/c1nccs1,-7,-6,-6,-2,21993*,4
CN(C)S(=O)(=O)c1ccc(C(=O)Nc2ccccc2C(=O)O)cc1,-1,1,0,-9,3546,13
CSCCC(N=Cc1c(O)n(-c2ccc(Br)cc2)c(=O)[nH]c1=O)C(=O)OC(C)(C)C (stereo not drawn),3,4,?,1,21352*,7
Cc1ccc(C(=O)NN2C(=O)/C(=C/c3cccn3C)SC2=S)cc1,2,0,8,17,7064,4
Cc1[nH]nc(N=CC2=C(O)CC(c3ccco3)CC2=O)c1-c1ccc(Cl)cc1 (stereo not drawn),0,-4,-3,-1,23437*,-29
CC(=O)C(N=Nc1ccccc1)(Sc1nnc(-c2ccccc2)n1-c1ccccc1)C(C)=O,9,-3,-2,1,22141*,4
CCOC(=O)c1sc2nc(C)c([N+](=O)[O-])c(COC)c2c1N,6,1,2,4,5577,1
COc1ccc(CC(=O)N/N=C/c2cccs2)cc1OC,6,49*,2,-10,3446,6
CCOc1ccc(NC(=O)CSc2nnc(C34CC5CC(CC(C5)C3)C4)n2C)cc1,0,0,-2,-1,17197*,-3
Cn1ccnc1C(=O)O[C@@H]1CCC[C@@]2(C(=O)N(Cc3ccccc3)c3ccccc32)[C@H]1NC(=O)CCc1ccccc1,.,.,.,.,.,4
O=C(CSc1ccc2nnc(-c3ccccc3)n2n1)NCc1ccco1,2,-1,?,-6,20999*,-5
O=C(O)CSc1nnc(COc2ccc(Br)cc2)n1-c1ccccc1,-3,-53,-3,9,3160,-9
COc1cc(S(=O)(=O)N(Cc2ccccc2)CC2CCCO2)ccc1-n1cnnn1 (stereo not drawn),-1,0,-1,-3,4500,3
Cc1cc(=O)oc(C)c1C(=O)NCc1ccccn1,3,-1,-2,-1,20680*,1
COc1ccc(/C=N/NC(=O)c2ccc(O)cc2O)cc1CSc1ccccn1,4,0,-1,-2,1907,10
COc1ccccc1Nc1nc2c(C)cccc2cc1C#N,4,1,0,-1,16724*,-4
Cc1noc(C)c1C(=O)N1CCC(Cc2ccccc2)CC1,-5,1,?,1,22708*,1
CC1=C(C(=O)NCc2ccccc2)C(c2ccc(C)o2)n2ncnc2N1 (stereo not drawn),-4,2,?,1,20601*,-6
COc1cc(NC(=O)Nc2cccc(C(C)=O)c2)cc(OC)c1OC,-2,-1,1,-10,21687*,8
COc1ccc(OC)c(NS(=O)(=O)c2cccs2)c1,2,5,3,-1,22109*,-4
CC1(C)CC(=O)C2=C(C1)NC(=O)C21C(C(=O)OC(C)(C)C)=C(N)Oc2ccc(Br)cc21 (stereo not drawn),-3,3,2,0,22960*,-2
c1ccc2sc(NC3=NCN(C4CCCCCC4)CN3)nc2c1,-4,0,0,-1,19894*,2
Cc1cc(C)n2nc(-c3cnn(C)c3C(F)(F)F)cc2n1,-2,3,?,-7,19076*,11
O=C1c2ccccc2C(=O)C1Cc1cccc2ccccc12,-4,0,1,0,21890*,-12
SMILES,SARS 3CLpro inh,BoNT-F LC inh,BoNT-A LC inh2,Anthrax LF prot,Autofluor counter,CCHF vOTU inh
CC(=O)NCCOC(=O)Nc1ccncc1,-3,9,6,-16,20618*,-3
COCCOC(=O)c1c(C)n(C)c2ccc(OC(=O)c3ccco3)cc12,3,2,?,-4,22026*,-19
COC(=O)[C@H](C(C)C)N(Cc1ccccc1)S(=O)(=O)CCN1CCN(c2ccccc2)CC1,.,-4,0,-1,2875,11
O=C(COC(=O)c1nc(Cl)ccc1Cl)c1ccc(Cl)s1,-4,0,0,-2,2221,3
COc1ccc(C(CNC(=O)CCNS(=O)(=O)c2ccccc2C(F)(F)F)N2CCOCC2)cc1 (stereo not drawn),.,4,1,-4,?,-8
O=c1cc(O)c2c(=O)n(C3CCCCC3)c3ccccc3c2o1,-6,2,0,2,22987*,-2
